FBW7 activator: FBW7 E3 ligase activators, primary screen, biochemical, AlphaScreen, human; F-box/WD repeat-containing protein 7 (Homo sapiens), Q969H0; AlphaScreen FBW7–phospho-cyclin E peptide binding, activator screen; normalized activity (activation), % at 26.1 µM; hit rate 0.13% among 650,000; AID 1259310, 2017; in the data active = normalized activity above about 1.9%;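 note: purified mutant Fbw7 with reduced substrate affinity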
MITF inh: MITF inhibitors, primary screen, biochemical, AlphaScreen, human | AID 1259374, 2018 | hit rate 0.91% among 650,000 | AlphaScreen MITF homodimerization, bead proximity signal | Microphthalmia-associated transcription factor (Homo sapiens), O75030 | inhibition, % at 2.6 µM; in the data active = inhibition above about 50%;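 note: 0% = vehicle wells with protein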
Target sequence (O75030 whole entry, looked up): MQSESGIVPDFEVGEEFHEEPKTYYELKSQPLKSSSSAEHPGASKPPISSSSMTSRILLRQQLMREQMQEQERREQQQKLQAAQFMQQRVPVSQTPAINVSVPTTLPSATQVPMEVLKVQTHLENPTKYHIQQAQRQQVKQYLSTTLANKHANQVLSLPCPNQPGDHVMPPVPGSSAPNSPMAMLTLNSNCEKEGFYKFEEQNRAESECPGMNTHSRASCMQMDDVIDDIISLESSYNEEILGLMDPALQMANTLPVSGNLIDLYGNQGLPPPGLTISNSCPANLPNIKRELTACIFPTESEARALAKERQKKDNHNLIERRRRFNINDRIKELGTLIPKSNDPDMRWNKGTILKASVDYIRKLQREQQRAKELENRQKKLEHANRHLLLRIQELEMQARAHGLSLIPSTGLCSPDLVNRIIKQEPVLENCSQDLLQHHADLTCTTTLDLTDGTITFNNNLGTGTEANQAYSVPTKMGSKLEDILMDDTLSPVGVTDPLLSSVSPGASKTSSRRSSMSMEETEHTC
TEAD-YAP block: TEAD-YAP interaction inhibition, primary screen, TEAD-YAP interaction inhibitor project, luminescence, HEK-TIYL cells. inhibition, % at 9.12 µM. hit rate 1.4% among 640,000. AID 1259422, 2018. TEAD-Gal4/YAP UAS-luciferase luminescence; in the data active = inhibition above about 32%;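 note: 0% = median of test compound wells and 100% = reference inhibitor wells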
GPR151 activ: activators of human GPR151, primary screen, cell-based, PathHunter beta-arrestin, luminescence. G-protein coupled receptor 151 (Homo sapiens), Q8TDV0. PathHunter beta-arrestin GPR151 cells. activation, % at 11.2 µM. hit rate 1% among 650,000; in the data active = activation above about 4.9%;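 note: 0% = median of compound wells and 100% = cells with positive control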
MITF confirm: MITF inhibitors, retest of hits, confirmation, biochemical, AlphaScreen, triplicate; shares compounds with MITF inh; AlphaScreen MITF homodimerization, biotin/His-MITF beads; inhibition, % at 2.6 µM; hit rate 16% among 4,700; AID 1259372, 2018;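 active = inhibition above a cutoff derived from the DMSO control wells, cut at about 28% in these data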;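 note: 0% = MITF dimer wells with DMSO only; inhibitors lower the bead chemiluminescence by keeping MITF from dimerizing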
AlphaScreen DR: AlphaScreen optical interference compounds, dose response, counter-screen, biochemical, HTS; shares compounds with MITF inh; AlphaScreen optical interference counterscreen, cell-free; IC50, µM; hit rate 6% among 480; call rule not given here
AS interf ctr: AlphaScreen optical interference compounds, counter-screen for MITF inhibitor project, biochemical, triplicate | hit rate 7.6% among 4,700 | LysRS AlphaScreen counterscreen, signal interference | AID 1259376, 2018 | inhibition, % at 2.6 µM | shares compounds with MITF inh;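 active = inhibition above a cutoff derived from the DMSO control wells, cut at about 30% in these data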
The depositor's hits bear a star; nt = no result shown. Compounds with a hit are over-represented: about 3.5% of the library has one in this group of screens.

SMILES	FBW7 activator	MITF inh	TEAD-YAP block	GPR151 activ	MITF confirm	AS interf ctr	others
O=C(Nc1cnn(CC(=O)N2CCCCC2c2nccs2)c1)c1ccc2c(c1)OCO2 (stereo not drawn)	0	6	-3	-1	nt	nt
CC1CCN(Cc2ccc(O)c3ncccc23)CC1	0	83*	41*	1	97*	100*
CN1CCN(CCCCN2C(=O)c3ccccc3C2=O)CC1	0	87*	2	0	12	0
Nc1cc(Nc2ccccc2CO)c(C(F)(F)F)cn1	0	-6	5	0	nt	nt
COc1ccc(CN2CCC(N3CC(C)OC(C)C3)CC2)c(OC)c1OC (stereo not drawn)	0	65*	9	1	-2	2
CCN1CCN(c2cc(C)c3ccc(OC)cc3n2)CC1	0	64*	-2	1	1	7
C#CCNCC(O)COc1ccc(OCC)cc1 (stereo not drawn)	0	66*	-21	-1	3	7
C/C(=N\N=C(/N)SC1CC(=O)N(c2ccccc2)C1=O)c1ccc(O)cc1 (stereo not drawn)	0	5	-9	0	nt	nt
CSc1ccc(CN2CCN(Cc3ccco3)CC2)cc1	0	85*	1	0	-1	-1
Cc1cc(OC(C)C(=O)N(Cc2ccco2)C2CCS(=O)(=O)C2)ccc1Cl (stereo not drawn)	0	7	8	-1	nt	nt
CCn1nc(-c2ccc(C(F)(F)F)cc2)nc2c(=O)n(C)c(=O)nc1-2	0	15	-2	-8	nt	nt
Cc1ccc(C(=O)Nc2cccc(C(=O)N/N=C/c3ccccc3O)c2)cc1	0	2	-12	1	nt	nt
Cc1cc(F)ccc1NC(=O)CSc1ccsc1[N+](=O)[O-]	0	14	6	1	nt	nt
Cc1cc(SCC(=O)NCc2ccc(F)cc2)nc(=O)[nH]1	0	-8	2	-1	nt	nt
COc1ccc(/C=N/NC(=O)C(=O)Nc2ccc(C)cc2)c(OC)c1	0	17	7	0	nt	nt
CCOc1cc(CN2CCN(C3CCCC3)CC2)ccc1OC	0	53*	6	1	-2	-7
CC(NCc1ccc([N+](=O)[O-])cc1)C1COc2ccccc2O1 (stereo not drawn)	0	62*	-6	0	-12	-6
Cc1ccc(-n2nnnc2SCC(=O)Nc2nccs2)cc1	0	-3	0	-1	nt	nt
CCCOC(=O)c1ccc(NC(=O)c2ccc(C)cc2)cc1	0	-4	-21	2	nt	nt
OC(c1ccccc1)c1ccccn1 (stereo not drawn)	0	6	8	2	nt	nt
O=C(CC1S/C(=N/N=C2\CSC(=O)N2)NC1=O)Nc1ccccc1 (stereo not drawn)	0	65*	-2	3	66*	100*
O=c1[nH]cccc1-c1ccc(Nc2nccc(-c3ccc4nc(C5CC5)[nH]c(=O)c4c3)n2)cc1	0	64*	4	0	62*	-90	AlphaScreen DR=>6.5
COc1ccc(C2CC(=O)C=C(Nc3cc(C)ccc3O)C2)cc1 (stereo not drawn)	0	-4	3	-1	nt	nt
CCn1c2ccccc2c2cc(CN3CCN(C(=O)c4cccnc4)CC3)ccc21	0	58*	-4	0	3	3
Cc1ccc2nc(-c3ccc4c(c3)NC(=O)CO4)cn2c1	0	3	-49	-1	nt	nt
CCc1ccc(CN2CCN(C3CCCCCC3)CC2)cc1	0	79*	-13	-1	2	-2
CCN(CCNC(=O)C(C)n1c2ccccc2c2nc(=O)cc(C)n21)c1ccccc1 (stereo not drawn)	0	-20	-5	0	nt	nt
O=C(NCc1ccccc1)c1cccc(Nc2ccc(N3CCOCC3)cc2)n1	0	7	25	3	nt	nt
CN(CCc1ccccn1)S(=O)(=O)c1ccc(F)cc1	0	75*	-2	1	2	2
N#Cc1ccc(C2(O)CN(c3ccccc3)C3=[N+]2CCCS3)cc1 (stereo not drawn)	0	7	-2	2	nt	nt

Assay outcomes: PubChem BioAssay, The Scripps Research Institute Molecular Screening Center
